# In PubChem BioAssay (NCATS):
# Results filed as inconclusive are left out. A call without a number means that no potency is given here. Activity calls are given as the source filed them. Unless noted, the call rests on the fitted dose curve; in most records, active means well fitted curve in the direction sought with a large enough effect; inconclusive means small, poorly fitted or top-dose-only effect, or another doubt; inactive means no such curve, though single readings can be large; an effect the other way counts as inactive or inconclusive.
# What was measured:
# [1] = molecular target: Chromobox protein homolog 1 (Homo sapiens) (UniProt P83916); experiment: qHTS Validation Assay for Inhibitors of HP1-beta Chromodomain Interactions with Methylated Histone Tails (AID 488953); further: nearly all actives have a fitted effect of over 50% in size; further: potency means the concentration at half of the fitted maximal effect
# Chain of Chromobox protein homolog 1 (Homo sapiens) (P83916 whole entry, looked up): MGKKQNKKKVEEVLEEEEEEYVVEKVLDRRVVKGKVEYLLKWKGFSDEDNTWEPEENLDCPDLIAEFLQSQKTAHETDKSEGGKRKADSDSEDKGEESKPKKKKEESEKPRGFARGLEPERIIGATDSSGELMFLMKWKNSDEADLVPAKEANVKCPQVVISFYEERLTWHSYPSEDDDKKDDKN
# In short: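 Compounds pinned into a preassembled complex of HP1-beta and trimethyl-K9 histone H3(1-18) biotin peptide (50 nM each; PBS pH 7.4, 0.01% Tween-20). After 30 min, bead-based AlphaScreen detection followed.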
# [2] = molecular target: Methanococcus maripaludis chaperonin (MmCpn) (UniProt Q6LX38); experiment: High-Throughput Screening for Modulators of Cytosolic Chaperonin Activity: MmCpn Primary Screen (AID 488978);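 further: 50 nM MmCpn enzyme hydrolysing 30 µM ATP at 37 °C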
# Chain of Methanococcus maripaludis chaperonin (MmCpn) (Q6LX38 1-543): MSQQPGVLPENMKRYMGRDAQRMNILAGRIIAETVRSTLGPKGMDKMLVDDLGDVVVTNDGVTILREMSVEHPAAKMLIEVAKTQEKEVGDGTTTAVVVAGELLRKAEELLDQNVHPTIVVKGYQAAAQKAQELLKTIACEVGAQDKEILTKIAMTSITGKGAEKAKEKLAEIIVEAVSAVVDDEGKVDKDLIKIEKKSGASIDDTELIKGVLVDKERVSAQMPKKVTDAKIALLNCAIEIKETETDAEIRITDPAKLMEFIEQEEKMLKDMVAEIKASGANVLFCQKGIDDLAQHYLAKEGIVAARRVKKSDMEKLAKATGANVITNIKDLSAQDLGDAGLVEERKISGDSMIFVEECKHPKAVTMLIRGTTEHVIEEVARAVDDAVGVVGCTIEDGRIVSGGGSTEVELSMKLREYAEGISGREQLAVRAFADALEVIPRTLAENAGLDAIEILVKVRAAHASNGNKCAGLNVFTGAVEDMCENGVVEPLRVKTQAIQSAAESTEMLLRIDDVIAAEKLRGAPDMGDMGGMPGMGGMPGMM
# In short: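 ATPase activity of 50 nM MmCpn was assayed with 30 uM ATP, 10 minutes at 37C, after a 5 min compound preincubation at room temperature. ADP production was read as HTRF emission at 590 and 665 nm.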
# [3] = molecular target: Thyrotropin receptor (Homo sapiens) (UniProt P16473); experiment: qHTS Assay for Antagonists of the Thyroid Stimulating Hormone Receptor (AID 488980); further: series mostly up to about 58 µM
# Chain of Thyrotropin receptor (Homo sapiens) (P16473 whole entry, looked up): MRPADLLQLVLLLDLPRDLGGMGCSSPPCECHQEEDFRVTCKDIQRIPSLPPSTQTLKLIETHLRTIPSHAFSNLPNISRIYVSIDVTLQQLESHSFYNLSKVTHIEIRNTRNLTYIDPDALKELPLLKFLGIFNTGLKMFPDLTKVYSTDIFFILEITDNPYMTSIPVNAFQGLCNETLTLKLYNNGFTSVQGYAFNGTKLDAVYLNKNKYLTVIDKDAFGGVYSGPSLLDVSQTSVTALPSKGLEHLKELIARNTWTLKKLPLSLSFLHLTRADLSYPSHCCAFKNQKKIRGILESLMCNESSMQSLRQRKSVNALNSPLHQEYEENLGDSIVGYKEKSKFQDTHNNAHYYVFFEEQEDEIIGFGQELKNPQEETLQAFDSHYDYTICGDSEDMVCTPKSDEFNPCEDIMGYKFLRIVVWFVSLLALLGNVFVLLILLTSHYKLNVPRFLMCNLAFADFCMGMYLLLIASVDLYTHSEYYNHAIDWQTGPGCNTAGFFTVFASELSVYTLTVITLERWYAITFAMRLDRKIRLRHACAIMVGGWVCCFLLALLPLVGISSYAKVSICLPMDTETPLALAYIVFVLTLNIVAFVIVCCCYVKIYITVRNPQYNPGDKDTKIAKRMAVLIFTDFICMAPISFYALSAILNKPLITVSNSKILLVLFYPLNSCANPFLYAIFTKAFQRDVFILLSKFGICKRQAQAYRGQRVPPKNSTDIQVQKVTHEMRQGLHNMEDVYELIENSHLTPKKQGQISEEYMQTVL
# In short: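 Inhibition of cAMP raised by EC80 TSH (4 nM final) was read by HTRF, with lysate cAMP competing against cAMP-d2 for cryptate antibody after 30 min at room temperature. The cells were transfected HEK293 held in phosphodiesterase inhibitor RO 20-1724 at 70 uM.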
# [4] = molecular target: D(1A) dopamine receptor (Homo sapiens) (UniProt P21728); experiment: HTS Assay for Allosteric Agonists of the Human D1 Dopamine Receptor: Primary Screen for Agonists (AID 488981); further: potency means the concentration at half of the fitted maximal effect
# Chain of D(1A) dopamine receptor (Homo sapiens) (P21728 whole entry, looked up): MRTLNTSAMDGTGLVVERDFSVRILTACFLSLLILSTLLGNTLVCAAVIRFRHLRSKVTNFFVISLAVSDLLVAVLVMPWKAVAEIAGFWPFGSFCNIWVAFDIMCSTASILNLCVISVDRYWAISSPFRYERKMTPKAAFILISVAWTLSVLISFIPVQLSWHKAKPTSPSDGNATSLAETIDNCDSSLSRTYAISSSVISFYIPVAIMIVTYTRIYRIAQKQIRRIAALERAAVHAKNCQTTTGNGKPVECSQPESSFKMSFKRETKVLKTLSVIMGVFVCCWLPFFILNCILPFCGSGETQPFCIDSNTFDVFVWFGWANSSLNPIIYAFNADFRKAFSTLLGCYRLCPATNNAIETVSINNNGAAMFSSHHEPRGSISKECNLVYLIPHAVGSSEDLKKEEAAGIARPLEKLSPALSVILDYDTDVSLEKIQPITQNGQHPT
# In short: (§1)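 Tetracycline-induced HEK293 T-REx cells force-coupled to calcium signalling were incubated overnight at 30 C and dye-loaded at room temperature. Calcium flux over 180 s after compound addition flagged agonists; a further 180 s read after EC20 dopamine flagged potentiators.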
# [5] = molecular target: D(1A) dopamine receptor (Homo sapiens) (UniProt P21728); experiment: HTS Assay for Allosteric Agonists of the Human D1 Dopamine Receptor: Primary Screen for Potentiators (AID 488982)
# In short: as §1
# [6] = molecular target: D(1A) dopamine receptor (Homo sapiens) (UniProt P21728); experiment: HTS Assay for Allosteric Agonists of the Human D1 Dopamine Receptor: Primary Screen for Antagonists (AID 488983);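 further: calcium flux response to an EC80 dopamine challenge measured with no-wash dye; nearly all actives have a fitted effect of over 65% in size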; further: potency means the concentration at half of the fitted maximal effect
# In short: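 In this primary screen, compounds are applied to calcium-dye-loaded HEK293 T-REx cells with force-coupled D1 expression induced overnight at 30 C. An EC80 of dopamine follows the 180 s compound phase, and calcium is monitored for a further 180 s.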
# [7] = Validation screen for small molecules that induce genotoxicity in human embryonic kidney (HEK293T) cells expressing luciferase-tagged ELG1 (AID 493106)
# In short: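 In this validation screen, increased ELG1-luciferase signal flags compounds causing genetic stress. HEK293T reporter cells are treated 16 hr (37 °C, 5% CO2), developed with ONE-Glo for 30 min at room temperature, and imaged on a CCD-based reader.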
# [8] = molecular target: ATPase family AAA domain-containing protein 5 (Homo sapiens) (UniProt Q96QE3); experiment: Validation screen for small molecules that inhibit ELG1-dependent DNA repair in human embryonic kidney (HEK293T) cells expressing luciferase-tagged ELG1 (AID 493107);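 further: cells co-treated with the DNA-damaging agent 5-fluorouridine alongside compound; series mostly up to about 46 µM; inhibitors lower the ELG1-luciferase luminescence signal; nearly all actives have a fitted effect of over 70% in size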
# In short: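 Compounds reducing 5-fluorouridine-driven ELG1-luciferase signal in HEK293T cells were scored; exposure lasted 16 hr at 37 °C with luminescence detected via ONE-Glo.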
# [9] = molecular target: Thyrotropin-releasing hormone receptor (Homo sapiens) (UniProt P34981); experiment: qHTS for Small Molecule Agonists and Allosteric Enhancers of Human TRH Receptor: Validation Screen for Agonists (AID 493127;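 active means calcium activation more than 3 SD above the typical response in the agonist read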;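 further: intracellular calcium rise by fluo-8 fluorescence before TRH EC20 addition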); conditions: TRH receptor agonist cell assay; at 2 µM; stronger effect = higher value
# Chain of Thyrotropin-releasing hormone receptor (Homo sapiens) (P34981 whole entry, looked up): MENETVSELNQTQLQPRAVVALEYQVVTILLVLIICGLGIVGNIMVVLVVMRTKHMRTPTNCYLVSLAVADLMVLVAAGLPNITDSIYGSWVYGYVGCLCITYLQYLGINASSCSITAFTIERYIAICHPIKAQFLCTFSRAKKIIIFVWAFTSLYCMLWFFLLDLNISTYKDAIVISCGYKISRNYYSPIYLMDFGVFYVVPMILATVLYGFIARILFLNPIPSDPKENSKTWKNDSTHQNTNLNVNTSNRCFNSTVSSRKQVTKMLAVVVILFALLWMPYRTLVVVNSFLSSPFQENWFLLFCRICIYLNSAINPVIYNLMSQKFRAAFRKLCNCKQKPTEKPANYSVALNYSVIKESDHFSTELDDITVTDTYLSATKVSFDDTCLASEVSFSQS
# In short: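 Kinetic fluorescence assay of agonist-induced calcium release: overnight-plated TRHR cells, room-temperature fluo-8 loading, baseline then compound addition with per-second reads.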
# [10] = Nrf2 qHTS screen for inhibitors: Validation (AID 493153; active means well fitted inhibition curve with a large enough effect in the main read-out, with a control signal flat, not every such curve was filed as active); conditions: Potency: luciferase luminescence; viability change: measured here: cytotoxicity max response
# In short: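 In this counterscreened reporter format, each well gives two signals: CellTiter-Fluor fluorescence for cytotoxicity and ARE-luciferase luminescence for Nrf2 function. A549 ARE_Fluc cells in 5% FBS OPTI-MEM were exposed to compound titrations for 18-24 h.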
# [11] = qHTS for Inhibitors of Cell Surface uPA Generation: Validation Assay (AID 493164);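 further: RAW 264.7 macrophage cells exposed to compound for 18 h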
# In short: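 Compounds are titrated over seven points (2.45 nM–38.3 uM final) onto pre-plated RAW 264.7 cells and incubated for 18 h. Retained intracellular ATP, measured with ATP-Lite, indicates blocked lethal factor entry.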
# [12] = molecular target: Galactokinase (Homo sapiens) (UniProt P51570); experiment: qHTS Validation Assay for Inhibitors of Human Galactokinase (GALK) (AID 493189)
# Chain of Galactokinase (Homo sapiens) (P51570 whole entry, looked up): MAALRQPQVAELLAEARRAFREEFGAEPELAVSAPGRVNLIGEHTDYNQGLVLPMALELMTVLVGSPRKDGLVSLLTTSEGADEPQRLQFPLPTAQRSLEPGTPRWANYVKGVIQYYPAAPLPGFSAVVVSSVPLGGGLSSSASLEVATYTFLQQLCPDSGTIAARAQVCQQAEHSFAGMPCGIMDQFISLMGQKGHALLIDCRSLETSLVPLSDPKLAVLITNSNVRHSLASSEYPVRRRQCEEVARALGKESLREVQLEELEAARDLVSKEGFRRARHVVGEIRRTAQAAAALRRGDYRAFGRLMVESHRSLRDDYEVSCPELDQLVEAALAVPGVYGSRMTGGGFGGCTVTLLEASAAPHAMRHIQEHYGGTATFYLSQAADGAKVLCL
# In short: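 Inhibition was measured as remaining ATP, detected by luciferase luminescence after a 1 h room-temperature reaction. Final conditions: 5 nM GALK, 100 uM galactose, 35 uM ATP, pH 8.0 HEPES buffer.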
# [13] = Validation screen for small molecules that induce DNA re-replication in SW480 colon adenocarcinoma cells (AID 504364)
# In short: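 Hoechst-stained SW480 nuclei, imaged at 405 nm excitation after 48 hr compound exposure, were counted for elevated DNA content as the re-replication signal.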
# [14] = molecular target: Peptidyl-prolyl cis-trans isomerase NIMA-interacting 1 (Homo sapiens) (UniProt Q13526); experiment: qHTS Validation Assay to Find Inhibitors of Pin1 (AID 504536; active means well fitted inhibition curve with a large enough effect in the polarisation, with a control signal flat, not every such curve was filed as active; the % refers to the polarisation)
# Chain of Peptidyl-prolyl cis-trans isomerase NIMA-interacting 1 (Homo sapiens) (Q13526 whole entry, looked up): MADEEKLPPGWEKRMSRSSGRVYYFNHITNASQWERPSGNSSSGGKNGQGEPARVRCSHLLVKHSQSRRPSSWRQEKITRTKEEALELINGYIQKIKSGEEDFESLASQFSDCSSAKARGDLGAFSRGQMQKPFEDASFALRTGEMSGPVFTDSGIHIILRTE
# In short: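 Fluorescence polarization competition: compounds (titration) displace HiFluor-488-labeled Pin1-1b peptide from Pin1 (0.3 uM final) in pH 7.5 HEPES buffer with DTT, 10 min at room temperature; %Activity normalized to no-enzyme wells, curves fitted.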
# [15] = molecular target: Phosphoglycerate kinase, glycosomal (Trypanosoma brucei brucei) (UniProt P07378); experiment: qHTS Validation Assay to Find Inhibitors of Phosphoglycerate Kinase (AID 504547)
# Chain of Phosphoglycerate kinase, glycosomal (Trypanosoma brucei brucei) (P07378 whole entry, looked up): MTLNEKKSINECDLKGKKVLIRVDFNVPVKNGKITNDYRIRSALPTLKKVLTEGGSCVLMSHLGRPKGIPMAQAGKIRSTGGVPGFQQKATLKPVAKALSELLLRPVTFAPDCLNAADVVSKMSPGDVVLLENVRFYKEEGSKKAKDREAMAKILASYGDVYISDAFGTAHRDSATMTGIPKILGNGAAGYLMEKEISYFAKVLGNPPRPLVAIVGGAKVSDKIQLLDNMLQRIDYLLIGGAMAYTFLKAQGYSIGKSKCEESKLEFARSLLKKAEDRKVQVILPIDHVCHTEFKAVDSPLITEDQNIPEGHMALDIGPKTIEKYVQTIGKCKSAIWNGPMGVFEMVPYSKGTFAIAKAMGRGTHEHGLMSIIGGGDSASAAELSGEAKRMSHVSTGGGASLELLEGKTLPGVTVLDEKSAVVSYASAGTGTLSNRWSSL
# In short: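 In TEA buffer (100mM, pH 7.6) containing 5mM MgCl2 and 0.01% Tween-20, the GAPDH-coupled PGK reaction proceeded for 60 minutes at room temperature before a single luminescence reading using Kinase-Glo Plus.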
# [16] = molecular target: Ubiquitin carboxyl-terminal hydrolase 1 (Homo sapiens) (UniProt O94782); experiment: Inhibitors of USP1/UAF1: Pilot qHTS (AID 504865);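 further: rhodamine fluorescence freed from ubiquitin-rhodamine substrate followed over time; top concentration of the series differs between compounds; nearly all actives have a fitted effect of over 35% in size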
# Chain of Ubiquitin carboxyl-terminal hydrolase 1 (Homo sapiens) (O94782 whole entry, looked up): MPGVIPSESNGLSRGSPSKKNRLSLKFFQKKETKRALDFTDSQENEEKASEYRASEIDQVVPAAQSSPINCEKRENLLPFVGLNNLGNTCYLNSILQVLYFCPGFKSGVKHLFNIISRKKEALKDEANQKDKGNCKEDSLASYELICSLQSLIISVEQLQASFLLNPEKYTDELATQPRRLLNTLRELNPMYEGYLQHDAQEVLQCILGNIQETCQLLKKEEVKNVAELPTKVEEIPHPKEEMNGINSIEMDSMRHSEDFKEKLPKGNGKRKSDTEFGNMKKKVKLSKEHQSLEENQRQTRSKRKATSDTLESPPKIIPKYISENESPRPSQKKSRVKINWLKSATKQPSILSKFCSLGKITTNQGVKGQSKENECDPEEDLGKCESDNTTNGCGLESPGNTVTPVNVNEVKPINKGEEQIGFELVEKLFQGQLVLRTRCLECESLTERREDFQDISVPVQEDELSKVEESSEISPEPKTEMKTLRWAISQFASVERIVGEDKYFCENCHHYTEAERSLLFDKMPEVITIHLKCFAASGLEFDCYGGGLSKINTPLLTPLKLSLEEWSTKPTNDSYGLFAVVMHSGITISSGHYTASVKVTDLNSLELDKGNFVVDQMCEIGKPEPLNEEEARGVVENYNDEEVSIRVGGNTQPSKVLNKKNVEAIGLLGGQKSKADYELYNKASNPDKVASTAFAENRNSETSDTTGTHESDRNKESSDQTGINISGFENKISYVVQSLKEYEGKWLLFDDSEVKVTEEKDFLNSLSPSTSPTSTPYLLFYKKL
# In short: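 Deubiquitinase activity followed as kinetic rhodamine fluorescence release from 150 nM Ub-Rho. 1 nM USP1/UAF1 with compound, after 15 min room-temperature preincubation, in HEPES pH 7.8 buffer containing TCEP, EDTA, BSA and Tween-20.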
# [17] = molecular target: Transient receptor potential cation channel subfamily V member 1 (Homo sapiens) (UniProt Q8NER1); experiment: HTS Assay for Compounds that Act as Enhancers of the Vanilloid Receptor 1 (AID 488979)
# Chain of Transient receptor potential cation channel subfamily V member 1 (Homo sapiens) (Q8NER1 whole entry, looked up): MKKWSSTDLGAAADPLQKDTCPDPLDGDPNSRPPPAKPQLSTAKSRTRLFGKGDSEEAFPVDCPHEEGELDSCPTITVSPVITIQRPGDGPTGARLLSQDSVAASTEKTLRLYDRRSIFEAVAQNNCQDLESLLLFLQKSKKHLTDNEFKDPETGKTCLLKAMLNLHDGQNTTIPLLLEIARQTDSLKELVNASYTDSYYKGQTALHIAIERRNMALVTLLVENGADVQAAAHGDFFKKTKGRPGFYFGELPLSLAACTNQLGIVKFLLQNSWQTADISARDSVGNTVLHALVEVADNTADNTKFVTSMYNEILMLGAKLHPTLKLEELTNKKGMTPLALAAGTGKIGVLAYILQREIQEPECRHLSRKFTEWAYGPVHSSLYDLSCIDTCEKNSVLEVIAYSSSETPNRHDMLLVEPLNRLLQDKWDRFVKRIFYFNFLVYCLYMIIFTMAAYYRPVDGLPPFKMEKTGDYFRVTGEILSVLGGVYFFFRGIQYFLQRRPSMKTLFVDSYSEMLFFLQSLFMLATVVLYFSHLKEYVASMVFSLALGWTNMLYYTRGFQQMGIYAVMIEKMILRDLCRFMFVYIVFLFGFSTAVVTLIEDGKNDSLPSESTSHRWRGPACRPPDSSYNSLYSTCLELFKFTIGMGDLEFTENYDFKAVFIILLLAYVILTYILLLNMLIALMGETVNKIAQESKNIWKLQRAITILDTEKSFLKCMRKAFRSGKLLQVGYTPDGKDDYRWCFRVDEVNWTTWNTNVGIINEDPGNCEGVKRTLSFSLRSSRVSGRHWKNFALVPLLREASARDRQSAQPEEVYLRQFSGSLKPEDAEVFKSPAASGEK
# In short: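 TRPV1-expressing cells loaded with Fluo-8 calcium dye; compounds added and calcium influx read kinetically for 3 min (agonist phase), then capsaicin at EC20 added and read 2 min more for enhancement. Fluorescence ex 480/em 520 nm.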
# [18] = molecular target: ATP-dependent 6-phosphofructokinase (Trypanosoma brucei brucei) (UniProt O15648); experiment: qHTS Assay to Find Inhibitors of T. brucei phosphofructokinase: hit validation (AID 492961);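 further: luminescence reports ADP formed as PFK phosphorylates fructose-6-phosphate with ATP; series mostly up to about 51 µM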
# In short: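 Reaction: 0.1 M triethanolamine pH 8.0, 5 mM MgCl2, F6P 0.5 mM, ATP 0.1 mM, PFK 1.25 nM, 45 min RT. Read-out: ADP-Glo luminescence. Analysis: concentration-response fits, classed by r2 and efficacy.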
Structure (SMILES),Potency [1],Potency [2],outcome [3],Potency [4],outcome [5],Potency [6],Potency [7],outcome [8],activation [9],Potency [10],viability change [10] [%],outcome [11],outcome [12],outcome [13],outcome [14],outcome [15],Potency [16],outcome [17],Potency [18]
CC(CN1c2ccccc2Sc2ccccc21)N(C)C (stereo not drawn),39.8 µM (active),inactive,inactive,inactive,inactive,10 µM (active),inactive,inactive,3.12% (inactive),inactive,5.51,inactive,inactive,inactive,inactive,inactive,inactive,–,–
CN(C)CCOC(C)(c1ccccc1)c1ccccn1 (stereo not drawn),inactive,inactive,inactive,inactive,inactive,inactive,inactive,inactive,–,inactive,-4.35,inactive,inactive,inactive,inactive,inactive,inactive,inactive,–
OCCN1CCN(CCCN2c3ccccc3Sc3ccc(Cl)cc32)CC1,31.6 µM (active),inactive,inactive,–,inactive,0.794 µM (active),inactive,inactive,0.75% (inactive),inactive,-4.58,inactive,inactive,–,inactive,inactive,–,–,inactive
CC(C)C(=O)c1c(C(C)C)nn2ccccc12,inactive,inactive,–,inactive,inactive,inactive,inactive,inactive,-4.94% (inactive),–,–,inactive,inactive,inactive,inactive,inactive,–,inactive,–
CC(C)(C(=O)O)c1ccc(C(O)CCCN2CCC(C(O)(c3ccccc3)c3ccccc3)CC2)cc1 (stereo not drawn),inactive,inactive,inactive,inactive,inactive,inactive,inactive,inactive,-0.125% (inactive),inactive,5.93,inactive,–,inactive,inactive,inactive,–,inactive,–
CC(C(O)c1ccc(O)cc1)N1CCC(Cc2ccccc2)CC1 (stereo not drawn),inactive,inactive,–,11.2 µM (active),inactive,–,inactive,–,5.75% (inactive),inactive,-19.8,inactive,inactive,inactive,inactive,inactive,inactive,–,–
